# Reference: the supplement of paper PMC12067926
# A number with no mark means an inactive call.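 The calls were made as follows: active = growth AUC significantly below the DMSO wells by Dunnett test; inactive = the rest.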
# Assays:
# Assay in all cases: relative growth (AUC of 72 h growth curve relative to DMSO control, dAUC) (ratio); higher = more growth (less inhibition), active = hit call of the paper
# Conditions in all cases: 20 µM
# [1] = system: Prolinoborus 1 (Prolinoborus fasciculus)
# Procedure, shortened: (§1)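 Cultures grown to carrying capacity in Luria–Bertani medium, drawn from Icelandic stream sediment and Silwood Park soil isolates and whole sediment communities, were diluted 1:100 into 96-well plates with each chemical at 20 µM (1% DMSO) and read at A600 hourly for 72 h. The spline-integrated area under the growth curve, divided by the mean of the DMSO controls, is reported as relative growth (dAUC). Values are means of three biological replicates.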
# [2] = system: Pseudomonas 1 (Pseudomonas baetica)
# Procedure, shortened: as §1
# [3] = system: Pseudomonas 2 (Pseudomonas vancouverensis)
# Procedure, shortened: as §1
# [4] = system: Pseudomonas 3 (Pseudomonas mandelii)
# Procedure, shortened: as §1
# [5] = system: Pseudomonas 4 (Pseudomonas peli)
# Procedure, shortened: as §1
# [6] = system: Pseudomonas 5 (Pseudomonas baetica)
# Procedure, shortened: as §1
# [7] = system: Pseudomonas 6 (Pseudomonas sp.)
# Procedure, shortened: as §1
# [8] = system: Rhizobium 1 (Rhizobium herbae)
# Procedure, shortened: as §1
# [9] = system: Serratia 1 (Serratia sp. 2015-2462-01)
# Procedure, shortened: as §1
# [10] = system: Sphingomonas 2 (Sphingomonas sp.)
# Procedure, shortened: as §1
Compound,relative growth [1],relative growth [2],relative growth [3],relative growth [4],relative growth [5],relative growth [6],relative growth [7],relative growth [8],relative growth [9],relative growth [10]
O=C1C=C(N(Cc2ccc(Cl)nc2)CC(F)F)CO1,0.95,1.15,0.993,1.06,0.993,0.988,1.06,0.978,0.962,0.914
CCCC(Cn1cncn1)c1ccc(Cl)cc1Cl (stereo not given),0.988,1.01,0.994,1.02,1.07,1.01,0.993,1.04,0.994,1.03
O=C(NCCc1ncc(C(F)(F)F)cc1Cl)c1ccccc1C(F)(F)F,0.967,1.08,0.981,1.07,0.964,0.99,1.05,0.94,0.971,1.02
CN/C(=N/CC1CCOC1)N[N+](=O)[O-] (stereo not given),0.955,0.963,0.983,1.03,1.03,0.992,1.06,0.912,1.01,1.14
C#CCN1C(=O)COc2cc(F)c(N3C(=O)C4=C(CCCC4)C3=O)cc21,0.972,1.1,1,1.04,0.985,1.05,1.05,0.908,0.938,0.959
CC(C)N1C(=O)c2ccccc2NS1(=O)=O,1.01,1.16,1.03,1.02,0.975,1.01,1.03,1.04,0.991,1.01
O=[N+]([O-])c1cc(C(F)(F)F)c(Cl)c([N+](=O)[O-])c1Nc1ncc(C(F)(F)F)cc1Cl,0.66 (active),0.775,0.795 (active),0.00358 (active),0.498 (active),0.595 (active),0.258 (active),0.109 (active),0.004 (active),0.0215 (active)
Cc1cc(C)c(C2=C(OC(=O)CC(C)(C)C)C3(CCCC3)OC2=O)c(C)c1,0.977,1.1,1.12,1.09,1,1.03,1.2,0.937,1.03,1.01
N#Cc1nn(-c2c(Cl)cc(C(F)(F)F)cc2Cl)c(N)c1[S+]([O-])C(F)(F)F (stereo not given),0.897,0.913,0.948,0.94,0.987,1.01,0.962,0.971,0.96,0.983
CN(C)C(CSS(=O)(=O)O)CSS(=O)(=O)O,0.961,1.14,0.994,1.08,0.978,1.04,1.1,0.931,0.953,0.893
Oc1ccc(Cl)cc1Cc1cc(Cl)ccc1O,0.0645 (active),0.805,0.755 (active),0.8 (active),0.674 (active),0.817 (active),0.922,0.0117 (active),0.46 (active),0.0145 (active)
CC(Oc1ccc(Oc2nc3ccc(Cl)cc3o2)cc1)C(=O)O (stereo not given),0.978,0.948,1,0.97,1.01,0.962,0.916,1.07,1.04,1.12
N#C/N=C1\SCCN1Cc1ccc(Cl)nc1,1.03,1.05,1.01,1.02,1.03,1,1,1.02,0.986,0.998
COCC(=O)N(c1c(C)cccc1C)C(C)C(=O)OC (stereo not given),0.923,1.06,1.01,1,0.995,1.02,1.03,0.907,0.994,1.05
CS(=O)(=O)c1cc(C(F)(F)F)ccc1C(=O)c1cnoc1C1CC1,1,0.985,1.02,1.01,1.02,0.96,0.911,1.11,1.06,1.11
Oc1ccccc1-c1ccccc1,0.977,1.03,0.98,1.01,0.935,1.05,1.14,0.989,0.959,0.969
CNC(=O)c1cc(Cl)cc(C)c1NC(=O)c1cc(Br)nn1-c1ncccc1Cl,0.997,0.975,0.996,0.958,1.01,0.958,0.922,0.944,1.04,1.06
O=C1c2ccccc2C(=O)N1SC(Cl)(Cl)Cl,1.04,1.05,0.992,1.01,1.01,1.06,1.16,1.01,0.947,0.999
N#Cc1c[nH]cc1-c1cccc2c1OC(F)(F)O2,0.978,0.952,1,1.03,0.945,0.971,1.04,0.932,0.942,0.957
CC1(C)[C@H](/C=C(\Cl)C(F)(F)F)[C@@H]1C(=O)OC(C#N)c1cccc(Oc2ccccc2)c1 (stereo not given in full),0.983,1.07,1.02,1.05,0.999,1.08,1.16,1.28,1.01,0.868
COc1ccc(-c2ccccc2)cc1NNC(=O)OC(C)C,0.918,1.14,0.964,1.05,0.951,1.08,1.17,0.865,0.932,0.92
CC(C)OC(=O)Nc1cccc(Cl)c1,0.976,0.905,0.958,1.04,0.981,0.991,0.921,0.876,0.974,0.926
CC(C)OC(=O)C(C(=O)OC(C)C)=C1SCCS1,0.947,1.16,0.995,1.04,0.947,1.03,1.09,0.897,0.96,1.1
CCC(=O)Nc1ccc(Cl)c(Cl)c1,0.951,1.04,0.975,0.984,0.928,1.01,1.02,0.817,0.906,0.927
CC1(C)C(C=C(Cl)Cl)C1C(=O)OC(C#N)c1ccc(F)c(Oc2ccccc2)c1 (stereo not given),1.04,1.22,1.02,1.02,0.964,1.03,1.03,1.06,0.994,1.03
CC[C@H]1CCC[C@H](O[C@H]2CC[C@H](N(C)C)[C@@H](C)O2)[C@@H](C)C(=O)C2=C[C@@H]3[C@@H](C=C(C)[C@@H]4C[C@@H](O[C@@H]5O[C@@H](C)[C@H](OC)[C@@H](OC)[C@H]5OC)C[C@@H]34)[C@@H]2CC(=O)O1.CC[C@H]1CCC[C@H](O[C@H]2CC[C@H](N(C)C)[C@@H](C)O2)[C@@H](C)C(=O)C2=C[C@H]3[C@@H]4C[C@H](O[C@@H]5O[C@@H](C)[C@H](OC)[C@@H](OC)[C@H]5OC)C[C@H]4C=C[C@H]3C2CC(=O)O1,0.832,1.14,0.981,1.04,1.05,1.06,1.01,0.89,1.1,1
CCOc1cc(Oc2ccc(C(F)(F)F)cc2Cl)ccc1[N+](=O)[O-],0.938,1.08,0.992,1.05,0.939,1.01,1.12,0.994,0.952,1.2
CCNc1nc(Cl)nc(NC(C)C)n1,0.944,0.917,0.95,0.996,0.956,1.01,0.945,0.995,0.928,1.02
